According to PubChem BioAssay (EPA / NIEHS):
A structure can be active in one record and inactive in another. Active and inactive are the calls of the source. Rule for the calls: active = hit-call score of the fitted dose curve at least 0.9, where 1 is the maximum; inactive = score below 0.9.

Assays:
[1] = read-out: Monokine induced gamma interferon (MIG), CXCL9 (gene 4283); assay: BSK_hDFCGF_MIG: BioMAP Diversity Plus: hDFCGF Assay for Monokine induced gamma interferon (MIG) Biomarker Activity (AID 2283063); conditions: primary human foreskin fibroblasts; actives raise or lower the signal
Summary of the method: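 ELISA read-out of MIG from primary human dermal fibroblasts 24 h post-dosing. Gain or loss of signal fitted bidirectionally, DMSO as baseline.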

[2] = read-out: Matrix Metallopeptidase 1 (MMP1), MMP1 (gene 4312); assay: BSK_hDFCGF_MMP1: BioMAP Diversity Plus: hDFCGF Assay for Matrix Metallopeptidase 1 (MMP1) Biomarker Activity (AID 2283064); conditions: primary human foreskin fibroblasts; actives raise or lower the signal
Summary of the method: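 ELISA read-out of MMP1 from human foreskin fibroblasts (primary skin cells), 24 h post-dose. Gain or loss of signal was fitted bidirectionally versus DMSO negative control; cytotoxicity was checked by SRB in parallel cultures.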

[3] = read-out: Vascular cell adhesion molecule 1 (VCAM1), VCAM1 (gene 7412); assay: BSK_hDFCGF_VCAM1: BioMAP Diversity Plus: hDFCGF Assay for Vascular cell adhesion molecule 1 (VCAM1) Biomarker Activity (AID 2283065); conditions: primary human foreskin fibroblasts; actives raise or lower the signal;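 for AC50: VCAM-1 protein level quantified by ELISA after 24 h chemical exposure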
Summary of the method: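 Primary human foreskin fibroblasts (hDFCGF system) were dosed with chemical and VCAM-1 was measured by ELISA 24 h later. Bidirectional curve fitting used DMSO as negative control and activity baseline.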

[4] = read-out: Plasminogen activator inhibitor-1 (PAI1), SERPINE1 (gene 5054); assay: BSK_hDFCGF_PAI1: BioMAP Diversity Plus: hDFCGF Assay for Plasminogen activator inhibitor-1 (PAI1) Biomarker Activity (AID 2283066); conditions: primary human foreskin fibroblasts; actives raise or lower the signal
Summary of the method: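 PAI-1 levels in human dermal foreskin fibroblasts were quantified by ELISA 24 h after dosing, with gain or loss analysed against DMSO. Overt cytotoxicity was checked by sulforhodamine B total-protein staining in parallel cultures.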

[5] = read-out: Intercellular Adhesion Molecule 1 (ICAM1), ICAM1 (gene 3383); assay: BSK_KF3CT_ICAM1: BioMAP Diversity Plus: KF3CT Assay for Intercellular Adhesion Molecule 1 (ICAM1) Biomarker Activity (AID 2283067); conditions: primary human keratinocytes with fibroblasts; actives raise or lower the signal
Summary of the method: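 Human keratinocyte plus foreskin fibroblast primary co-culture was exposed to chemical for 24 h. ICAM-1 was then quantified by ELISA, and the data were fit bidirectionally against DMSO as the negative control and baseline.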

[6] = BSK_KF3CT_SRB: Viability Assessment in the BioMAP Diversity Plus: KF3CT Assay (AID 2283069); conditions: primary human keratinocytes with fibroblasts;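 note: read 24 h after compound addition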
Summary of the method: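 SRB read-out at 560 nm (0.1% stain, TCA-fixed cells) gauges overt cytotoxicity in a human skin keratinocyte–fibroblast co-culture 24 h post-dosing. Signal change was fitted bidirectionally relative to DMSO control.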

[7] = read-out: Interleukin-1 alpha (IL1a), IL1A (gene 3552); assay: BSK_KF3CT_IL1a: BioMAP Diversity Plus: KF3CT Assay for Interleukin-1 alpha (IL1a) Biomarker Activity (AID 2283070); conditions: primary human keratinocytes with fibroblasts; actives raise or lower the signal
Summary of the method: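 Primary skin co-culture (keratinocytes, foreskin fibroblasts), 24 h exposure; ELISA for IL-1a; bidirectional curve fit vs DMSO.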

[8] = read-out: TIMP metallopeptidase inhibitor 2 (TIMP2), TIMP2 (gene 7077); assay: BSK_KF3CT_TIMP2: BioMAP Diversity Plus: KF3CT Assay for TIMP metallopeptidase inhibitor 2 (TIMP2) Biomarker Activity (AID 2283071); conditions: primary human keratinocytes with fibroblasts; actives raise or lower the signal
Summary of the method: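 TIMP-2 measured by ELISA at 24 h in human keratinocyte/fibroblast primary co-cultures exposed to chemicals. Both increases and decreases were fitted against DMSO. Parallel cultures were stained with SRB for total protein as an overt-cytotoxicity check.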

[9] = read-out: Transforming growth factor beta 1 (TGFb1), TGFB1 (gene 7040); assay: BSK_KF3CT_TGFb1: BioMAP Diversity Plus: KF3CT Assay for Transforming growth factor beta 1 (TGFb1) Biomarker Activity (AID 2283072); conditions: primary human keratinocytes with fibroblasts; actives raise or lower the signal
Summary of the method: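 ELISA quantifies TGF-b1 at 24 h post-dose in a primary human skin co-culture of keratinocytes and fibroblasts, with gain or loss judged against DMSO. Parallel SRB total-protein staining flags overt cytotoxicity.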

[10] = read-out: C-C motif chemokine 2 (Homo sapiens) (UniProt P13500); assay: BSK_KF3CT_MCP1: BioMAP Diversity Plus: KF3CT Assay for Monocyte Chemoattractant Protein 1 (MCP1/CCL2) Biomarker Activity (AID 2283073); conditions: primary human keratinocytes with fibroblasts; actives raise or lower the signal
Summary of the method: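 Human keratinocyte plus foreskin fibroblast primary co-culture exposed to chemical for 24 h. MCP-1 levels measured by ELISA. Bidirectional curve fitting relative to DMSO negative control as baseline.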

[11] = read-out: Matrix Metallopeptidase 9 (MMP9), MMP9 (gene 4318); assay: BSK_KF3CT_MMP9: BioMAP Diversity Plus: KF3CT Assay for Matrix Metallopeptidase 9 (MMP9) Biomarker Activity (AID 2283074); conditions: primary human keratinocytes with fibroblasts; actives raise or lower the signal;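 for AC50: MMP9 protein level quantified by ELISA in the co-culture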
Summary of the method: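 ELISA read-out of MMP-9 at 24 h post-dosing in a co-culture of human skin keratinocytes and foreskin fibroblasts. Gain or loss of signal was fitted in both directions against DMSO.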

[12] = read-out: urokinase plasminogen activator (uPA), PLAU (gene 5328); assay: BSK_KF3CT_uPA: BioMAP Diversity Plus: KF3CT Assay for urokinase plasminogen activator (uPA) Biomarker Activity (AID 2283075); conditions: primary human keratinocytes with fibroblasts; actives raise or lower the signal
Summary of the method: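 Skin co-culture (keratinocytes + foreskin fibroblasts), human primary; 24 h post-dose; uPA by ELISA; gain/loss fit vs DMSO baseline.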

[13] = read-out: CD40, CD40 (gene 958); assay: BSK_LPS_CD40: BioMAP Diversity Plus: LPS Assay for CD40 Biomarker Activity (AID 2283076); conditions: primary human HUVEC with PBMC; actives raise or lower the signal
Summary of the method: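 Primary human umbilical vein endothelial cells co-cultured with peripheral blood mononuclear cells, LPS-stimulated, were dosed with chemical and read 24 h later. CD40 levels were measured by ELISA and fitted bidirectionally against DMSO as negative control and baseline.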

[14] = read-out: E-selectin (Homo sapiens) (UniProt P16581); assay: BSK_LPS_Eselectin: BioMAP Diversity Plus: LPS Assay for Eselectin Biomarker Activity (AID 2283077); conditions: primary human HUVEC with PBMC; actives raise or lower the signal
Summary of the method: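 Human umbilical vein endothelial cells co-cultured with peripheral blood mononuclear cells under LPS stimulation; E-selectin measured by ELISA 24 h after chemical dosing. Activity fitted bidirectionally against DMSO as negative control and baseline.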

[15] = read-out: Interleukin-8 (IL8), CXCL8 (gene 3576); assay: BSK_LPS_IL8: BioMAP Diversity Plus: LPS Assay for Interleukin-8 (IL8) Biomarker Activity (AID 2283078); conditions: primary human HUVEC with PBMC; actives raise or lower the signal
Summary of the method: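 Human umbilical vein endothelial cells co-cultured with PBMC were stimulated with LPS; IL-8 levels were measured by ELISA 24 h after chemical dosing. Activity was fitted bidirectionally against DMSO as negative control and baseline.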

[16] = BSK_LPS_SRB: Viability Assessment in the BioMAP Diversity Plus: LPS Assay (AID 2283079); conditions: primary human HUVEC with PBMC;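 note: total protein by sulforhodamine B absorbance as a cytotoxicity measure; measured one day after compound addition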
Summary of the method: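 Human umbilical vein endothelial cells co-cultured with PBMC (LPS system) were dosed for 24 h. Total protein was stained with 0.1% sulforhodamine B after 10% TCA fixation, read at 560 nm, and fitted bidirectionally against DMSO baseline.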

[17] = read-out: Interleukin-1 alpha (IL1a), IL1A (gene 3552); assay: BSK_LPS_IL1a: BioMAP Diversity Plus: LPS Assay for Interleukin-1 alpha (IL1a) Biomarker Activity (AID 2283080); conditions: primary human HUVEC with PBMC; actives raise or lower the signal
Summary of the method: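 Human umbilical vein endothelial cells co-cultured with peripheral blood mononuclear cells were LPS-stimulated and exposed to test chemicals for 24 h. IL-1 alpha was quantified by ELISA, with bidirectional curve fitting against DMSO as the negative control and baseline.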

[18] = read-out: Monocyte Chemoattractant Protein-1 (MCP1), CCL2 (gene 6347); assay: BSK_LPS_MCP1: BioMAP Diversity Plus: LPS Assay for Monocyte Chemoattractant Protein-1 (MCP1) Biomarker Activity (AID 2283081); conditions: primary human HUVEC with PBMC; actives raise or lower the signal
Summary of the method: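 HUVEC plus PBMC co-culture (human primary cells, LPS system) exposed to test chemical for 24 h; MCP-1 measured by ELISA. Bidirectional curve fitting against DMSO baseline; parallel SRB total-protein staining flags overt cytotoxicity.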

[19] = BSK_LPS_PGE2: BioMAP Diversity Plus: LPS Assay for Prostaglandin E2 (PGE2) Biomarker Activity (AID 2283082); conditions: primary human HUVEC with PBMC; actives raise or lower the signal;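 for AC50: secreted prostaglandin E2 measured by ELISA in LPS-stimulated co-culture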
Summary of the method: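 PGE2 release measured by ELISA in an LPS-activated co-culture of human umbilical vein endothelial cells and peripheral blood mononuclear cells, read at 24 h post-dosing. DMSO served as baseline for bidirectional curve fitting.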

[20] = read-out: Interferon-gamma inducible Protein 10 (IP10), CXCL10 (gene 3627); assay: BSK_KF3CT_IP10: BioMAP Diversity Plus: KF3CT Assay for Interferon-gamma inducible Protein 10 (IP10) Biomarker Activity (AID 2283068); conditions: primary human keratinocytes with fibroblasts; actives raise or lower the signal
Summary of the method: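 KF3CT co-culture (keratinocytes + foreskin fibroblasts), 24 h compound, IP-10 by ELISA; bidirectional fit vs DMSO baseline.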

Measured: AC50

E-selectin (Homo sapiens), sequence (P16581 whole entry, looked up): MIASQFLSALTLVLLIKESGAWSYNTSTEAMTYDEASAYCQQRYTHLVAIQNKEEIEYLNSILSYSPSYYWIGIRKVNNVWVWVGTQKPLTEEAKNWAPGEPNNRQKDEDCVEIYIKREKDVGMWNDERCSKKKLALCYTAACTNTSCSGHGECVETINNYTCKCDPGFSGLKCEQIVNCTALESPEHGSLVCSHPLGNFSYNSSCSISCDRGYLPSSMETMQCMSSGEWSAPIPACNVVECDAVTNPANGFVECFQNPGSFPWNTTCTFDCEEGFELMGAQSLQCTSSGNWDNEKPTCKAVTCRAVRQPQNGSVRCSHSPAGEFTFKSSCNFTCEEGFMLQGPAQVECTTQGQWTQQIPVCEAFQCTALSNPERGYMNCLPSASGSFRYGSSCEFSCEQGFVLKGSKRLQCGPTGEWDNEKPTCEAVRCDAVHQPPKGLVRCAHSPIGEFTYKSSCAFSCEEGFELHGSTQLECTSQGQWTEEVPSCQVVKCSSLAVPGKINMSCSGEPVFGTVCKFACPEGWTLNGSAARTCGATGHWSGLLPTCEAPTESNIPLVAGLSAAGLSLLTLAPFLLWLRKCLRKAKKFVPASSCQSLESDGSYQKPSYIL

CCOP(=S)(OCC)SCS(=O)(=O)C(C)(C)C
inactive: [1] | [2] | [3] | [4] | [5] | [6] | [7] | [8] | [9] | [10] | [11] | [12] | [13] | [14] | [15] | [16] | [17] | [18] | [19]

O=C(N[C@H]1CN2CCC1CC2)c1ccc2c(c1)OCCO2
inactive: [1] | [2] | [3] | [4] | [5] | [6] | [7] | [8] | [10] | [11] | [12] | [13] | [14] | [15] | [16] | [17] | [18]
active: [19] 2.86 µM

CCOP(=O)(OCC)SCCSCC
inactive: [1] | [2] | [3] | [4] | [5] | [20] | [6] | [8] | [9] | [10] | [11] | [12] | [13] | [14] | [15] | [16] | [17] | [18] | [19]

CC(C=O)Cc1ccc2c(c1)OCO2 (configuration not stated)
inactive: [1] | [2] | [3] | [4] | [5] | [20] | [6] | [8] | [9] | [10] | [11] | [12] | [13] | [14] | [15] | [16] | [17] | [18] | [19]

Oc1c(Br)cc(Br)cc1Br
active: [4] 20 µM | [20] 31.6 µM | [11] 28.2 µM | [13] 13.9 µM
inactive: [1] | [2] | [3] | [5] | [6] | [7] | [10] | [12] | [14] | [15] | [16] | [17] | [18] | [19]

CCCCOC(=O)COC(=O)c1ccccc1C(=O)OCCCC
active: [3] 26.6 µM
inactive: [1] | [2] | [3] | [4] | [5] | [20] | [6] | [8] | [10] | [11] | [12] | [13] | [14] | [15] | [16] | [17] | [18] | [19]
